The structures appear in SMILES notation. Compounds without any hit were thinned out: in the full panel of roughly 79,000, 15% have a hit. A number with no mark means an inactive call. The source made the active and inactive calls. Rule as the data show it: active = growth inhibition above about 70%; inactive = the rest.

Assay [1] can be described thus: NCI Yeast Anticancer Drug Screen. Data for the rad50 strain (AID 155).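 Also: 0% = growth of vehicle-only cultures of the same strain.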 To be noted: S. cerevisiae rad50 strain growth inhibition; at 50.0 µM; stronger effect = higher value. In short, it runs like this:
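Growth of the mutant yeast was measured after compound exposure and referenced to vehicle-treated cultures.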

Assay [2] in a line: NCI Yeast Anticancer Drug Screen. Data for the mec2-1 strain (AID 157). To be noted: S. cerevisiae mec2-1 strain, at 50.0 µM, stronger effect = higher value. In a few lines: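 Cells of the genetically defined mec2-1 yeast strain are incubated with test compound. Inhibition of growth is calculated against vehicle-treated controls.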
The nature of assay [3]: NCI Yeast Anticancer Drug Screen. Data for the sgs1 mgt1 strain (AID 161).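 Also: 0% = growth of cultures given vehicle only.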 To be noted: S. cerevisiae sgs1 mgt1 strain, at 50.0 µM, stronger effect = higher value. In a few lines: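 Inhibition of yeast growth, normalised to vehicle-treated controls, is reported for a strain bearing genetic alterations in DNA damage repair.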
A short description of assay [4]: NCI Yeast Anticancer Drug Screen. Data for the bub3 strain (AID 167). The conditions noted are these: S. cerevisiae bub3 mutant strain, at 50.0 µM, stronger effect = higher value. In short, it runs like this:
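Whole-cell yeast assay. The mutant strain was incubated with compounds, and growth inhibition was determined by comparison with vehicle-treated cells.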

Assay [5] in a line: NCI Yeast Anticancer Drug Screen. Data for the mlh1 rad18 strain (AID 175). The conditions noted are these: S. cerevisiae mlh1 rad18 strain growth inhibition; at 50.0 µM; stronger effect = higher value. In a few lines: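 Compound-treated yeast growth, normalised to vehicle controls. Strain bears defined DNA repair mutations.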
Assay [6] is described as follows: NCI Yeast Anticancer Drug Screen. Data for the cln2 rad14 strain (AID 165).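 Also: 0% = growth equal to vehicle treated cultures.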 The conditions noted are these: S. cerevisiae cln2 rad14 strain, at 50.0 µM, stronger effect = higher value. In short, it runs like this: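 The screen exposed genetically defined yeast (cln2 rad14) to test compounds and scored growth inhibition relative to vehicle-treated controls.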

As for `CO[C@H]1C[C@H](O[C@H]2CC[C@]3(C=O)[C@H]4CC[C@]5(C)[C@@H](C6=CC(=O)OC6)CC[C@]5(O)[C@@H]4CC[C@]3(O)C2)O[C@H](C)[C@H]1O[C@@H]1O[C@H](CO)[C@@H](O)[C@H](O)[C@H]1O`, the growth inhibition was 18.4% in assay [1]; -11.1% in assay [2]; 6.2% in assay [3]; 6.9% in assay [4]; 32.3% in assay [5].

`Cc1ccc(OP(=O)(Oc2ccc(C)c(C)c2)Oc2ccc(C)c(C)c2)cc1C`: the growth inhibition in assay [1] is -3.7%; in assay [2] it was -8.55%; in assay [6], -8.95%; in assay [4] it was 5.2%; in assay [5] it was -17%.

Turning to `CC[n+]1c(C)n(-c2ccccc2)c(=O)c2ccccc21`, the growth inhibition in assay [1] is -0.3%; in assay [2], -6.85%; in assay [3] it was 4.75%; in assay [6], 18.2%; in assay [4], -10.9%; in assay [5], 6.25%.

Take `O=C([O-])CC(=O)[O-].O=C([O-])CC(=O)[O-].[K+].[Pd+2]`: the growth inhibition in assay [1] is 14.2%; in assay [2], 19.1%; in assay [3], 28.2%; in assay [6], 26.6%; in assay [5] it was 16.2%.

Regarding `O=c1[nH]c2ccccc2c(=O)n1-c1ccccc1`, the growth inhibition in assay [1] is -8.1%; in assay [2] it was -4.45%; in assay [3] it was -1.05%; in assay [6], -6.05%; in assay [4], -2%; in assay [5] it was -15.4%.

Take `O=C(O)CC(S)C(=O)O` (stereo unspecified): the growth inhibition in assay [1] was -19.1%; in assay [2], 10.4%; in assay [3], -3.7%; in assay [6], -38.3%; in assay [5], 14.6%.

Turning to `Cc1ccc(N2CC=C(c3ccccc3)OP2(=O)N(CCCl)CCCl)cc1` (stereo unspecified), the growth inhibition in assay [1] was 76.8% (active); in assay [2], 84.8% (active); in assay [3], 75.4% (active); in assay [4], 87.9% (active); in assay [5], 70.2% (active).

With `C=CCN(CC=C)C(Cc1ccccc1)c1ccccc1` (stereo unspecified), the growth inhibition in assay [1] is 2.95%; in assay [2] it was -7.75%; in assay [3], -5.85%; in assay [6] it was -5.6%; in assay [5], -5.95%.

Take `O=c1c2ccccc2sc2c1c(N(CCCl)CCCl)cc1ccccc12`: the growth inhibition is 39.2% in assay [1]; 5.5% in assay [2]; 20.1% in assay [3]; -5.85% in assay [4]; 18.8% in assay [5].

For the compound `CN(C)C(=S)Oc1c(Cl)cc(S(=O)(=O)F)cc1Cl`, the growth inhibition in assay [1] was 35.4%; in assay [2] it was 12.9%; in assay [3] it was 15.2%; in assay [6], 19.6%; in assay [5], 21.4%.

`NCCN.O=C([O-])C(=O)[O-].O=C([O-])C(=O)[O-].[Co+3].[K+]`: the growth inhibition in assay [1] was 0.2%; in assay [2] it was -8.5%; in assay [3], 10.2%; in assay [4], 5.1%; in assay [5], -2.4%.

As for `CN1CCc2c([nH]c3ccccc23)C1`, the growth inhibition in assay [1] was 18.4%; in assay [2], -7.3%; in assay [3], 20.6%; in assay [6], 17.2%; in assay [5], -45.1%.

In the case of `CC12CC3CC(C1)CC(N=[N+]=[N-])(C3)C2`, the growth inhibition in assay [1] was -16.4%; in assay [2], -1.3%; in assay [3], -2.65%; in assay [6], 1.3%; in assay [5], -2.6%.

With `CC(C)C1CN1CC(O)Cn1ccnc1[N+](=O)[O-]` (stereo unspecified), the growth inhibition in assay [1] is -15.2%; in assay [2] it was -17.8%; in assay [3] it was -19.1%; in assay [6] it was 0%; in assay [5], -19.2%.

On to `O=Cc1ccccc1O.[Pr]`, for which the growth inhibition in assay [1] is 29.1%; in assay [2], -24.4%; in assay [3], 37%; in assay [4], 24.4%; in assay [5], 28.6%.

Turning to `O=C1CCC(=O)N1[N+](=O)[O-]`, the growth inhibition is -17.2% in assay [1]; -10.2% in assay [2]; -18.8% in assay [3]; 2.95% in assay [6]; -2.45% in assay [4]; -16% in assay [5].

For `O=NN(O)c1ccccc1.O=NN(O)c1ccccc1.[Mn+2]`, the growth inhibition is 4.85% in assay [1]; 0.15% in assay [2]; 13.1% in assay [3]; -46.5% in assay [6]; -4.3% in assay [4]; 3.85% in assay [5].

Take `COc1cccc(C)c1C1CC2CCCN2O1` (stereo unspecified): the growth inhibition in assay [1] was 16.6%; in assay [2], 5.5%; in assay [3] it was 5.95%; in assay [6], 9.4%; in assay [4], 14.7%; in assay [5], 5.3%.

Consider `CC1C(C(=O)c2ccc(-c3ccccc3)cc2)N1C(C)(C)C` (stereo unspecified), for which the growth inhibition was -10.4% in assay [1]; 10.2% in assay [2]; 7.75% in assay [3]; 23.4% in assay [6]; 1.15% in assay [4]; -11.8% in assay [5].

Turning to `O=C1CC2OCC=C3CN4CCC56c7ccccc7N1C5C2C3CC46` (stereo unspecified), the growth inhibition is 9.65% in assay [1]; 2.3% in assay [2]; 4.15% in assay [3]; 8.9% in assay [4]; -9.25% in assay [5].

For the origin of these results see PubChem BioAssay (NCI).
